Consider three molecules from PubChem BioAssay (NCATS).

Test [1] can be described thus: AP1 Signaling Pathway (AID 357; active = well fitted curve in either direction with a large enough effect, not every such curve was filed as active; note: % is set by controls: 0 for no effect and ±100 for the full control effect). The conditions noted are these: ME-180 AP-1-bla reporter, EGF-induced, beta-lactamase ratio, 5 h. The method in brief: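 AP-1-bla ME-180 cells with beta-lactamase reporter under AP-1 response element, stimulated with EC50 EGF; compounds titrated, 5 hours at 37 degrees Celsius. CCF4 read at 460/530 nm ratio; positive and negative modulators judged by AC50.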

Test [2] can be described thus: NFAT Signaling Pathway (AID 444; active = well fitted curve in either direction with a large enough effect, not every such curve was filed as active;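 note: carbachol stimulus at about its EC50 of 1 µM final; % is set by controls: 0 for no effect and ±100 for the full control effect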). The note with it: Jurkat NFAT-bla M1, carbachol, beta-lactamase ratio, 5 h. Summed up: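 Jurkat cells carrying an NFAT-driven β-lactamase reporter and co-transfected muscarinic M1 receptor were treated with compound plus carbachol (1 uM final, an EC50 level) for 5 h at 37 °C. CCF4 loading followed for 1 h at RT; 460/530 nm ratio gave %activity.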

Test [3] is described as follows: Stat Signaling Pathway (AID 446; active = well fitted curve in either direction with a large enough effect, not every such curve was filed as active;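 note: ME-180 cervical cancer cells given 40 pM IL-6 alongside compound; SIE-controlled beta-lactamase reporter measured as 460/530 nm FRET emission ratio; % is set by controls: 0 for no effect and ±100 for the full control effect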). The note with it: ME-180 SIE beta-lactamase reporter, IL-6 stimulated, 5 h. Summed up:
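Reporter line: ME-180 cervical carcinoma, SIE-beta-lactamase. Treatment: compound with 40 pM IL-6, 5 hrs, 37 C, in low-serum OPTI-MEM with 10 mM HEPES pH 7.3. Detection: 460/530 nm fluorescence.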

Test [4] addresses Glucocorticoid receptor (Homo sapiens) (UniProt P04150). Put plainly: GR-GFP Redistribution (AID 450;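 active = compounds whose dose series gives a full or clear partial fitted curve of increased nuclear translocation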; note: potency is the fitted concentration of half-maximal effect). The conditions noted are these: U2OS GR-GFP nuclear translocation, laser cytometry, 2 h.
For test [5] the target is unchanged. Kind of test: GR-EFC Redistribution (AID 451; calls by dose curve; note: potency is the fitted concentration of half-maximal effect). The note with it: CHO-K1 GR-EFC translocation, beta-gal luminescence, 2 h. Summed up: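 CHO-K1 cells stably expressing nuclear-localized β-gal enzyme acceptor and GR fused C-terminally to the enzyme donor fragment; ligand-driven nuclear translocation restores β-gal by complementation. Compounds titrated up to 46 uM final, 2 h at 37 °C; luminescence read.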

Test [6] concerns the target 3',5'-cyclic-AMP phosphodiesterase 4B (Homo sapiens) (UniProt Q07343). Put plainly: qHTS Assay for Inhibitors of PDE-IV (AID 607; active = well fitted activation curve with a large enough effect in the main read-out, with a control signal flat, not every such curve was filed as active; note: % of control where 0% means no effect). The method in brief:
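Cell-based read-out of cAMP via a modified cyclic nucleotide-gated channel and membrane potential dye (535/590 nm) in HEK293 cells expressing PDE4 endogenously. Compounds tested up to 22.9 uM final; 100 uM RO 20-1724 reference.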

Test [7] can be described thus: qHTS Assay for Identification of Small Molecule Agonists for Thrombopoietin (TPO) Signaling Pathway (AID 917). Note: % is set by controls: 0 for no effect and ±100 for the full control effect. The method in brief:
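Luminescence from a Glycoprotein IIb promoter–driven luciferase reporter served as read-out in murine Ba/F3 cells carrying the human TPO receptor. Cells, deprived of IL-3 overnight, received compounds with 26 pM TPO and were incubated 24 hrs at 37 C.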
For orientation: Quantitative high-throughput screening tests each substance at several concentrations.

For test [8], the target named is Muscarinic acetylcholine receptor M1 (Rattus norvegicus) (UniProt P08482). Kind of test: qHTS Assay for Antagonists of Acetylcholine Muscarinic M1 Receptor: Kinetic Measurement of Intracellular Calcium Response (AID 943).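 Note: Fluo-4 calcium signal as peak divided by basal fluorescence over 4 min; nearly all actives have a fitted effect of over 75% in size.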 The method in brief: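 CHO cells stably expressing rat M1 were loaded with no-wash Fluo-4 dye for 1 h at 37C, pre-incubated 10 min with compound, then challenged with EC80 carbachol (100 nM final); kinetic calcium read 4 min, peak/basal ratio.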

The target is the same in test [9]. Put plainly: qHTS Assay for Antagonists of Acetylcholine Muscarinic M1 Receptor: Measurement of IP-One Response (AID 944). Note: nearly all actives have a fitted effect of over 75% in size. Summed up: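 CHO cells expressing rat M1 receptor, recovered overnight, were pre-incubated 10 min with compound, then stimulated 30 min with carbachol at EC80 (200 nM) in LiCl-containing buffer, pH 7.4. IP1 accumulation was read by HTRF (620/665 nm).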

Test [10] deals with Pyruvate kinase (Leishmania mexicana) (UniProt Q27686). Put plainly: qHTS Validation Assay for Inhibitors of Leishmania Mexicana Pyruvate Kinase (AID 945).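 Note: 0% = DMSO only neutral control wells.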 Summed up:
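Read-out: luminescence from PKLight stop/detection reagent, data normalized to DMSO. Reaction: 0.2 nM E451W LmPYK, 0.5 mM PEP, 0.1 mM ADP, pH 7.2, 1 h room temperature.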

For test [11], the target named is Pyruvate kinase PKM (Homo sapiens) (UniProt P14618). Kind of test: qHTS Assay for Activators of Human Muscle Pyruvate Kinase (AID 954; active = well fitted curve in the direction sought with a large enough effect, not every such curve was filed as active;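 note: 0% = uninhibited enzyme and -100% = no enzyme or full thiadiazolimine inhibition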). The method in brief:
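Human PKM2 activity is measured as ATP generation, detected by luciferase-coupled luminescence. The enzyme (0.1 nM) acts on 0.5 mM PEP and 0.1 mM ADP for 1 h at ambient temperature; data are normalized to uninhibited and full-inhibition wells.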

Test [12] addresses Alpha-galactosidase A (Homo sapiens) (UniProt P06280). Kind of test: Counterscreen for Glucocerebrosidase Inhibitors: qHTS Assay for Human alpha-Galactosidase at pH 4.5 (AID 992). Note: 0% is about no effect. Summed up:
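Quantitative HTS: compounds tested from 0.7 nM up to 77 uM against 2 nM enzyme with 80 uM 4-MU alpha-D-galactopyranoside. The 20 min room-temperature reaction is stopped with 1M NaOH/1M glycine, pH 10.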
In general terms: The purpose of a counterscreen is to sort out artefacts and off-target activity.

Test [13] addresses alpha-glucosidase (Oryza sativa, rice) (UniProt Q653V4). Kind of test: Counterscreen for Glucocerebrosidase Inhibitors: qHTS Assay for Rice alpha-Glucosidase at pH 5.0 (AID 997).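 Note: 0% = full activity with enzyme and -100% = basal without enzyme.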 Summed up:
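Rice alpha-glucosidase (4 nM final) with 400 uM 4-methylumbelliferyl-alpha-D-glucopyranoside in citrate buffer pH 5.0, 20 min at room temperature, stopped at pH 10; fluorescence 365/440 nm, compounds 0.7 nM–77 uM, AC50 from Hill fits.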

A short description of test [14]: qHTS Assay for Lipid Storage Modulators (AID 1519; calls by dose curve). The note with it: Drosophila S3 cells, BODIPY lipid droplet/cell ratio, laser cytometry, cells loaded with oleic acid. Summed up: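 Cells seeded at 5,000 per well were treated with compounds over a concentration series and loaded with oleic acid (400 uM, as added). Lipid droplet fluorescence (488 nm excitation, 500-530 nm channel) was read by laser-scanning cytometry and normalized to 20 uM Triacsin C.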

The target in test [15] is Ubiquitin carboxyl-terminal hydrolase 1 (Homo sapiens) (UniProt O94782). Put plainly: Inhibitors of USP1/UAF1: Pilot qHTS (AID 504865).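 Note: rhodamine fluorescence freed from ubiquitin-rhodamine substrate followed over time; top concentration of the series differs between compounds; % is set by controls: 0 for no effect and ±100 for the full control effect; nearly all actives have a fitted effect of over 35% in size.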 The method in brief:
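In 50mM HEPES pH 7.8 containing 0.5mM EDTA, 1mM TCEP, 0.1 mg/ml BSA and 0.01% Tween-20, 1nM USP1/UAF1 is exposed to compound for 15 min, then Ub-Rho (150nM final) is added and fluorescence is read over time.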

In test [16] the target is DNA dC->dU-editing enzyme APOBEC-3G (Homo sapiens) (UniProt Q9HC16). Kind of test: qHTS for inhibitors of Vif-A3G interactions: Validation (AID 588379). Note: 0% is about no effect. The method in brief:
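HeLa cells stably expressing Vif and A3G-eYFP, 700 cells/well, incubated overnight at 37 deg C, then exposed to compound overnight at 37 deg C. Inhibition of Vif-mediated degradation read as increased yellow fluorescence (Ex 488/Em 500-530) by laser-scanning cytometry.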

The subject of test [17] is Zika virus NS2B-NS3 protease. Kind of test: Primary screen GU AMC qHTS for Zika virus inhibitors (AID 1347154).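 Note: 0% = no-inhibitor control and -100% = no-enzyme control; nearly all actives have a fitted effect of over 70% in size.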 Summed up: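 Unlinked Zika NS2B hydrophilic domain/NS3 protease domain noncovalent complex (25 nM final) in 10 mM Tris-HCl pH 8.0, 0.01% Tween 20, with AMC peptide substrate. Fluorescence (ex 340, em 450 nm) change over 15 min, room temperature; percent inhibition fitted to 4-parameter Hill equation.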

A short description of test [18]: Counterscreen qHTS for small molecule stabilizers of the endoplasmic reticulum resident proteome: GLuc-NoTag assay (AID 1508627).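 Note: SH-SY5Y cells given compound then 100 nM thapsigargin to empty ER calcium; 0% = thapsigargin alone and -100% = DMSO vehicle control.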 The method in brief:
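SH-SY5Y cells stably expressing constitutively secreted GLuc (no SERCaMP tag) were pre-incubated 5 h, treated with compound for 19 h, then 100 nM thapsigargin for 4 h at 37C; medium GLuc read by coelenterazine luminescence.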

Test [19] addresses Mitogen-activated protein kinase 10 (Mus musculus) (UniProt Q61831). Put plainly: JNK3 AlphaScreen Assay (AID 530; active = well fitted curve in either direction with a large enough effect, not every such curve was filed as active). The method in brief: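 JNK3 came from HepG2 lysates pre-activated with IL-1beta and TNF-alpha and phosphorylated biotinylated GST-cJun (1-79) at 10 uM ATP, pH 7.6, room temperature. Compounds were titrated. AlphaScreen signal used anti-phospho-cJun (Ser73) antibody.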
Background: Bead proximity is the source of the signal in Alpha formats.

The target in test [20] is Cytochrome P450 3A4 (Homo sapiens) (UniProt P08684). Kind of test: qHTS Assay for Activators of Cytochrome P450 3A4 (AID 885). Note: nearly all actives have a fitted effect of over 65% in size. The method in brief: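 Signal was normalized against complete inhibition by 57 uM ketoconazole. The reaction used 20nM CYP3A4 with 25uM Luciferin-PPXE, 10-min compound preincubation and a 60-min NADPH-supported step at RT.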
Test [21] in a line: Cell Viability qHTS for small molecule stabilizers of the endoplasmic reticulum resident proteome (AID 1508629). The note with it: cell viability counter-screen, 100 nM thapsigargin for final 4 h.
[22] abbreviates: measured here: cell count channel max response.
Setting [23] is: measured here: lipid channel max response.

Several values for one entry are separate records, joined by “and”; a condition that tells them apart may be missing. Equal entries are not always repeated. Records with an inconclusive call do not appear. Activity calls are given as the source filed them. Unless noted, calls come from the whole dose curve; as a rule, active = well fitted curve in the direction sought with a large enough effect; inconclusive = small, poorly fitted or top-dose-only effect, or another doubt; inactive = no such curve, though single readings can be large; an effect the other way counts as inactive or inconclusive.

Chain of 3',5'-cyclic-AMP phosphodiesterase 4B (Homo sapiens) (Q07343 whole entry, looked up): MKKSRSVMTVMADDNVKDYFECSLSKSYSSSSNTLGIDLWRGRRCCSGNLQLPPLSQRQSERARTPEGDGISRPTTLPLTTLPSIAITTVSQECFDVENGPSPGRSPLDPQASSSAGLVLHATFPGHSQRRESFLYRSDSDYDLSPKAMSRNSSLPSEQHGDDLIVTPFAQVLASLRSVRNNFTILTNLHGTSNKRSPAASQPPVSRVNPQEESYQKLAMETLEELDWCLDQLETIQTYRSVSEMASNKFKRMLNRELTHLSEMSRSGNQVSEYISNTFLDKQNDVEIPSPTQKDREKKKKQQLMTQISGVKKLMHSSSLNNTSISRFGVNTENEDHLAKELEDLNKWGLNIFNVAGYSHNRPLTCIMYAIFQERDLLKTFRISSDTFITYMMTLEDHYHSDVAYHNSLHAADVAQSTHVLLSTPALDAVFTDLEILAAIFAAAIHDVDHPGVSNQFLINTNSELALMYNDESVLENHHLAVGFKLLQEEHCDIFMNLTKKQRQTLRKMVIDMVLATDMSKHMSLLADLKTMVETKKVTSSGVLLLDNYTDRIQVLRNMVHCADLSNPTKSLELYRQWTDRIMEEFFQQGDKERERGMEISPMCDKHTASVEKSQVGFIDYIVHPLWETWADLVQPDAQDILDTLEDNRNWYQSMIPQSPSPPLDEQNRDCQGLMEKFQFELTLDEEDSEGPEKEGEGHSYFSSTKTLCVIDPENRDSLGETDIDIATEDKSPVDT
Chain of Glucocorticoid receptor (Homo sapiens) (P04150 whole entry, looked up, the tested form may be a part): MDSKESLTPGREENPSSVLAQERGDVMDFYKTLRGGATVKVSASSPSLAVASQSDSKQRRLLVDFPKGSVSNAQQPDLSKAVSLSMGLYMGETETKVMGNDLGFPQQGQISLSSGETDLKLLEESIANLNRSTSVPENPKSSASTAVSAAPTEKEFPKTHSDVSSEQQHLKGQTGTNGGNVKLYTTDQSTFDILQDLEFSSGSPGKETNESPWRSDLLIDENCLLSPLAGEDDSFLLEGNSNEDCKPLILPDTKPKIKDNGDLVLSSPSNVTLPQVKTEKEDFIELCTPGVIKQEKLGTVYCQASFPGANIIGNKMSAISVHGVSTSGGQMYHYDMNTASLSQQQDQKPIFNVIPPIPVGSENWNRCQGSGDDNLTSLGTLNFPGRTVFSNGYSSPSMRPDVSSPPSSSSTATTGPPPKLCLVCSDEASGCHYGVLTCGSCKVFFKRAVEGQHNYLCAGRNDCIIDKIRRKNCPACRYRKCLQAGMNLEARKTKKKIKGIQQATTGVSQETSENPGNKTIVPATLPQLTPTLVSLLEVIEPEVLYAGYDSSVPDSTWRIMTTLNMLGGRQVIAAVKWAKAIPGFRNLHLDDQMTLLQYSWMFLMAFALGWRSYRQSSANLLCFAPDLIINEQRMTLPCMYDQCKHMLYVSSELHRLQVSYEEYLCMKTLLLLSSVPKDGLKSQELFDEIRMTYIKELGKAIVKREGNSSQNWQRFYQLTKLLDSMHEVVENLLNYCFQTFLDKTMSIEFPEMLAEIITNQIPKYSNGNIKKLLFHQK
Chain of DNA dC->dU-editing enzyme APOBEC-3G (Homo sapiens) (Q9HC16 whole entry, looked up): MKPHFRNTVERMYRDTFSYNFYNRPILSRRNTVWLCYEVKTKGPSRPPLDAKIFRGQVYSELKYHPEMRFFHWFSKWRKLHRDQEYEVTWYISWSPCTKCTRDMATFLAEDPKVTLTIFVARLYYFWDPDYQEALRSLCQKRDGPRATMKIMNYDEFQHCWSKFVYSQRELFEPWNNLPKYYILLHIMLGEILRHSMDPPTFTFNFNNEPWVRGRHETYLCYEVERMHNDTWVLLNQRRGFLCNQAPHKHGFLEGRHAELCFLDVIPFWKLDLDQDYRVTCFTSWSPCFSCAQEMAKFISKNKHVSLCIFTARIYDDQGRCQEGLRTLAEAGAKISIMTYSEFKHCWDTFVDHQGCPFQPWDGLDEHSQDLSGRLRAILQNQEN
Chain of Muscarinic acetylcholine receptor M1 (Rattus norvegicus) (P08482 whole entry, looked up): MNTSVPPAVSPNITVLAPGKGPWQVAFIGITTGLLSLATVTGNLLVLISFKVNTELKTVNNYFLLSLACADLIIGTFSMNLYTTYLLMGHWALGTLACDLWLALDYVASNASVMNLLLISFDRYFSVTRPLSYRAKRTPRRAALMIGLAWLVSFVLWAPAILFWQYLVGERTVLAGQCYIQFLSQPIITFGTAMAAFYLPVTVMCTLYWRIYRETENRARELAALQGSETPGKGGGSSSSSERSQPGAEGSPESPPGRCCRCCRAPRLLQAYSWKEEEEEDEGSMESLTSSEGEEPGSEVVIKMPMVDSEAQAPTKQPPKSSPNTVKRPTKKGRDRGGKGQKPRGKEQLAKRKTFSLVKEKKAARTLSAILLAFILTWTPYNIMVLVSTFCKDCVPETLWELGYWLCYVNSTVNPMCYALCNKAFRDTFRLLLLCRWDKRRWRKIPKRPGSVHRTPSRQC
Chain of Ubiquitin carboxyl-terminal hydrolase 1 (Homo sapiens) (O94782 whole entry, looked up): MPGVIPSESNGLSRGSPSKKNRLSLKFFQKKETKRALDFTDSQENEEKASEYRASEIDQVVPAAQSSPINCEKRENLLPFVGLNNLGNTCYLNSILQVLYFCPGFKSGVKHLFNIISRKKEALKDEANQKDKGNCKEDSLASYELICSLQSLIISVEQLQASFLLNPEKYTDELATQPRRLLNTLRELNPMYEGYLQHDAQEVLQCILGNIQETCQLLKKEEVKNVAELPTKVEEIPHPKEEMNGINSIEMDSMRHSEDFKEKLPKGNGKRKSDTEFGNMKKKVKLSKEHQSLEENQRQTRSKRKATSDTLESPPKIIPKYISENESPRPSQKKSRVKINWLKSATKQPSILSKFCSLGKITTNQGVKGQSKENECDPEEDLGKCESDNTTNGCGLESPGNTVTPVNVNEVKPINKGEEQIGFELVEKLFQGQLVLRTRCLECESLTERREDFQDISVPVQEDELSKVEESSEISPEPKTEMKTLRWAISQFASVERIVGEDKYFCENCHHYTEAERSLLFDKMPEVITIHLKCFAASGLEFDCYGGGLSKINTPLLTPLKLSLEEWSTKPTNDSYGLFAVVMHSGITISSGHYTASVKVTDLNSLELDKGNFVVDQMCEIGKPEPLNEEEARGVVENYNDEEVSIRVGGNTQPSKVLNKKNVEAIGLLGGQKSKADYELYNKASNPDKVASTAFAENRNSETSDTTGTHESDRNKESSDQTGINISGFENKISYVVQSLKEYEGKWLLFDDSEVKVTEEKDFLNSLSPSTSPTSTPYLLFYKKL
Chain of Alpha-galactosidase A (Homo sapiens) (P06280 whole entry, looked up): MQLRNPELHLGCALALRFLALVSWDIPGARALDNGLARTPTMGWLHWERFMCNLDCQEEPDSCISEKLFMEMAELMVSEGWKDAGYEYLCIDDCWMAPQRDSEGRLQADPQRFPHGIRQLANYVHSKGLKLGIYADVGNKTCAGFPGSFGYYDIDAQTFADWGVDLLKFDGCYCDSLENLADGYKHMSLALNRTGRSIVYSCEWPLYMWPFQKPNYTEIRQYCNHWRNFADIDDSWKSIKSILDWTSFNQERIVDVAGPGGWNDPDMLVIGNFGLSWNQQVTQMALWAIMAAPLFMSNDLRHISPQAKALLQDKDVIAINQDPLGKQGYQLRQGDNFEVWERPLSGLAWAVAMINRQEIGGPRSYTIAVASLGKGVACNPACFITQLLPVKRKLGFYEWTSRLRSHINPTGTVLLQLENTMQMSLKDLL
Chain of Cytochrome P450 3A4 (Homo sapiens) (P08684 whole entry, looked up): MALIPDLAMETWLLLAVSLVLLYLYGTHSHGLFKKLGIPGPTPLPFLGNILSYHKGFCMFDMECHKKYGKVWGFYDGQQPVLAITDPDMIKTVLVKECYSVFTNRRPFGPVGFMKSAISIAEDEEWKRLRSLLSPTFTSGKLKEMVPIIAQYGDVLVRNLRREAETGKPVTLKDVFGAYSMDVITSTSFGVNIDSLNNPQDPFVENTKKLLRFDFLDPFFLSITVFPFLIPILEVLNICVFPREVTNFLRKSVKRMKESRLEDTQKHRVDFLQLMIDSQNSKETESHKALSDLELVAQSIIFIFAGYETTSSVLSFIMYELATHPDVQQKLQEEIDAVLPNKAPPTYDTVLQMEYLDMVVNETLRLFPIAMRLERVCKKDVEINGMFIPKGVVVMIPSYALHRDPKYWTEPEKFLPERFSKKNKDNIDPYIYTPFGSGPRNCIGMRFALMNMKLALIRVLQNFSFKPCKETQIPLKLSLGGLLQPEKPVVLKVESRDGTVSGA
Chain of Pyruvate kinase PKM (Homo sapiens) (P14618 whole entry, looked up): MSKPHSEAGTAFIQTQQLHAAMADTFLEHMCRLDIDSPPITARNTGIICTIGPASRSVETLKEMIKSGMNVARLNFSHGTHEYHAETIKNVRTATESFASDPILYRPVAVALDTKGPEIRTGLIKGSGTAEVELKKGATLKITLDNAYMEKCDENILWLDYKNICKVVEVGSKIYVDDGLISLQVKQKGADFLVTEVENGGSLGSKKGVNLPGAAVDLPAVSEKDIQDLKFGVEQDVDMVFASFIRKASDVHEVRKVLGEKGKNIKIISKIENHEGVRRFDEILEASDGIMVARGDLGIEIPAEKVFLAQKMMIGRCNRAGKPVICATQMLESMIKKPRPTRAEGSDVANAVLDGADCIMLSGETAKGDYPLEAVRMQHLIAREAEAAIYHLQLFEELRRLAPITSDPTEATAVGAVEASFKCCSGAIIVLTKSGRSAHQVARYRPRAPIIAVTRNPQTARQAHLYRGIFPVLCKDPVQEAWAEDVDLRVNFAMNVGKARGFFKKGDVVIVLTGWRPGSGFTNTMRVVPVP

Turning to `O=C1N=C(O)CN1/N=C\c1ccc(-c2ccc([N+](=O)[O-])cc2)o1`, the activity change, negative = inhibition in test [1] (at 17.2 µM (top of the series)) is -13.8% (inactive); in test [1] (at 38 µM (top of the series)) it was -14.1% (inactive); in [2] (at 17.2 µM (top of the series)) it was 4.77% (inactive); in [2] (at 38 µM (top of the series)) it was -3.36% (inactive); in [14] (at 25.7 µM (top of the series)) it was 3.41% (inactive). Further, the activity, negative = inhibition in [3] (at 17.2 µM (top of the series)) is 9.37% (inactive); in [3] (at 38 µM (top of the series)), -4.41% (inactive). In addition, the Potency in test [4] was > 46 µM (inactive) and > 20.6 µM (inactive); in [5] it was > 46 µM (inactive) and > 20.6 µM (inactive). The Potency entry in test [6], in test [7], in [8], in test [9], in test [10] and in test [15] was “inactive” throughout. The Potency entry in test [16], in test [17] and in test [18] was “inactive” in each case. In addition, the molecule was classed as inactive in test [11], in test [12] and in [13]. Besides, the results for the max response in [14] (setting [22]) and in test [14] (setting [23]) were 3.82% and 7.61%, respectively.

On to `CC(C)C[C@H]1C(=O)N2CCC[C@@H]2[C@]2(O)O[C@](NC(=O)[C@@H]3C=C4c5cccc6[nH]c(Br)c(c56)C[C@H]4N(C)C3)(C(C)C)C(=O)N12`, for which the Potency in test [4] and in [5] was > 46 µM (inactive) in each case. Moreover, the Potency result in [19], in test [6], in [20], in test [16], in test [17] and in test [18] was “inactive” throughout. The max response in [21] was -14.6% (inactive).

With `COc1ccc(NS(=O)(=O)c2ccc(I)cc2)cc1N1CCN(C)CC1`, the Potency in test [4] and in test [5] was > 46 µM (inactive) throughout. For the same molecule, the Potency entry in test [6], in test [15], in [16], in [17] and in test [18] was “inactive” in each case. In test [14] (at 57.5 µM (top of the series)), the activity change, negative = inhibition is 12.5% (inactive). Moreover, the max response was 18.9% in test [14] (setting [22]), 28.9% in test [14] (setting [23]) and -15.1% (inactive) in test [21].
